# Source: PubChem BioAssay AID1851 (National Center for Advancing Translational Sciences (NCATS), 2009)
# Screen size: about 16,000 compounds; about 5,800 (36%) were called active. Inconclusive results (about 23%) are left out. The call rests on the fitted dose curve; in most records, active means well fitted curve in the direction sought with a large enough effect; inconclusive means small, poorly fitted or top-dose-only effect, or effect the other way; inactive means no such curve, though single readings can be large or run the other way. Some of the results follow.
# Molecular target: Cytochrome P450 2C19 (Homo sapiens) (UniProt P33261)
# Sequence (P33261 whole entry, looked up): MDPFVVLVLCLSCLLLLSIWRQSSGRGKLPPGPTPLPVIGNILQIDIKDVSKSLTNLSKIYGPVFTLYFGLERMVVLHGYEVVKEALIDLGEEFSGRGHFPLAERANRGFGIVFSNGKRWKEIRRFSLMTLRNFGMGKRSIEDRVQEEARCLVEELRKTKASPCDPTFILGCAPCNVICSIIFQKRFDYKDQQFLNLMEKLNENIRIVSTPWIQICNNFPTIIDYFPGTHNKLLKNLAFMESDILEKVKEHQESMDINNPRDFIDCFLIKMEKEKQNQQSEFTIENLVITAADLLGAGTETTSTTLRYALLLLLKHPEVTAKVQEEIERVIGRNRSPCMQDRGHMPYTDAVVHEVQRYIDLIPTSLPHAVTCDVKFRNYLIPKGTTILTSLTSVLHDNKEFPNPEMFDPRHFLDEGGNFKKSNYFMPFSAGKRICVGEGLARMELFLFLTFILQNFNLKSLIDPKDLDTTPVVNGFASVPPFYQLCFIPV
# Assay: Cytochrome panel assay with activity outcomes
# Conditions: recombinant CYP, pro-luciferin dealkylation, luminescence, p450-cyp2c19; series mostly up to 57.1 µM; activity, negative = inhibition: at the top concentration
# On the % scale 0 is the no-effect control and ±100 the full control effect.
Structure (SMILES),AC50,"activity, negative = inhibition"
C=CC[C@@H]1C=C[C@H](ON=C(C)C)[C@H](CO)O1,,-4.34% [at 11.4 µM] (inactive)
Cc1cc(CC(=O)O)n(C)c1C(=O)c1ccc(Cl)cc1,,-13.8% [at 25.6 µM] (inactive)
N#CCCn1c(=O)c(-c2ccccc2)nc2cnc(Nc3ccccc3)nc21,,-8.35% (inactive)
CCCCCc1nc2c(C#N)c(-c3ccc(Cl)cc3)ccn2n1,7940 nM (active),
CCCNC(=O)OC[C@@H]1O[C@H](CCO/N=C\[C@@H](C)[C@H](OCc2ccccc2)C(C)C)C=C[C@@H]1Oc1ccc(OC)cc1,3160 nM (active),
Cc1nn2c(NCC(C)C)c3c(nc2c1-c1ccccc1)CCC3,,-28% (inactive)
O=C1[C@H]2[C@H]3[C@H](O)[C@H](O)C/C(=N/OC[C@@H](O)COCc4ccco4)[C@@H]3CC[C@@H]2C(=O)N1Cc1ccc2c(c1)OCO2,,-24.6% [at 11.4 µM] (inactive)
Cc1ccc(C)c2sc(NC(=O)c3ccc(N4CCCCC4)c([N+](=O)[O-])c3)nc12,2820 nM (active),
Cc1ccccc1-c1nc(-c2ccc(NC(=O)c3cccs3)cc2)no1,2820 nM (active),
Cc1ccc(C2=Nc3ccccc3S[C@@H](c3cccc([N+](=O)[O-])c3)C2)cc1,3980 nM (active),
Fc1ccc(COc2ccc(Br)cc2CNCc2ccncc2)cc1,100 nM (active),
COC(=O)C1=C(C)OC(N)=C(C#N)C1c1cc(OC)ccc1OC (stereo unspecified),7940 nM (active),
O=C(CSc1nc(-c2ccccc2)cs1)N1CCc2ccccc21,2000 nM (active),
O=S(=O)(c1ccc(Cl)cc1)c1cnc(-c2cccnc2)nc1-c1ccccc1,2820 nM (active),
CC(C)NC(=O)N1CCC2(CC1)CCN(C(=O)c1cccc(F)c1)CC2,,0.929% (inactive)
Cc1ccc(Cc2cnc(NC(=O)c3cccs3)s2)cc1,8910 nM (active),

Structure (SMILES),AC50,"activity, negative = inhibition"
CN(CCO)Cc1ncccc1O,,42.9% [at 11.4 µM] (inactive)
COc1ccc(-n2nnnc2SCC(=O)Nc2ccccc2)cc1,3980 nM (active),
COc1ccc(O[C@H]2C=C[C@@H](c3ccccc3)O[C@H]2COC(=O)N2CCCCC2)cc1,501 nM (active),
Cc1ccccc1-n1ncc2c(SCC(=O)N3c4ccccc4CC3C)ncnc21 (stereo unspecified),7080 nM (active),
COC(=O)c1scc(C)c1NC(=O)Cc1ccccc1,15800 nM (active),
COc1ccc(NC(=S)Nc2ccccc2)cc1,2000 nM (active),
c1ccc(NCCSc2nc3ccccc3s2)cc1,398 nM (active),
Cn1c(=O)c(-c2ccc(F)cc2)nc2cnc(N3CCOCC3)nc21,,-19.9% (inactive)
O=C(c1coc(=O)c2ccccc12)N1CCN(Cc2ccccc2)CC1,2240 nM (active),
COc1ccc(NC(=O)C2CCN(C(=O)c3cccs3)CC2)c(OC)c1,,-6.18% (inactive)
COc1ccc(O[C@H]2C=C[C@@H](c3ccccc3)O[C@H]2COC(=O)CC/C(C)=N\OC[C@@H](O)[C@H]2O[C@H]3OC(C)(C)O[C@H]3[C@@H]2O)cc1,5.01 nM (active),
CCOC(=O)C1CCCN(C(=O)CCn2nc(-c3ccccc3)ccc2=O)C1 (stereo unspecified),,-29% (inactive)
O=C1COc2ccccc2CN1,,-13.1% (inactive)
COC(=O)C1=C(C)OC(N)=C(C#N)C1C1CCCCC1 (stereo unspecified),562 nM (active),
N=C(N)C(N=Nc1ccccc1)C(=N)N (stereo unspecified),,-2.71% [at 11.4 µM] (inactive)
OC[C@H]1O[C@H](n2cnc3c(NC4CCCC4)nc(Cl)nc32)[C@@H](O)[C@@H]1O,,4.34% (inactive)
